Data: paper PMC7826789 (International Journal of Molecular Sciences, 2021)

These molecules were tested on NUAK1.

| Compound | Kinases covered |
| --- | --- |
| Cc1nc(Nc2cnn(C3CCNCC3)c2)nc2c1N(C)C(=O)c1cc3ccccc3cc1N2C [HTH-01-015] | NUAK1 |
| CCC(=O)Nc1cccc(Oc2nc(Nc3ccc(N4CCN(C)CC4)cc3OC)ncc2Cl)c1 [WZ4003] | NUAK1 |
| CN1C(=O)c2ccccc2N(C)c2nc(Nc3cnn(C4CCNCC4)c3)ncc21 [XMD-17-51] | NUAK1 |

What follows are molecules tested on PDGFRA.

| Compound | Kinases covered |
| --- | --- |
| Cn1ccc2ncnc(Oc3ccc(NC(=O)Nc4ccccc4)cc3)c21 [TPKI-69] | PDGFRA |
| Cc1cnc(N)c(/C=C/c2cncc(C(=O)NCCc3ccc(Cl)cc3Cl)c2)c1 [GSK190937] | PDGFRA |
| COc1cc2ncn(-c3cc(O[C@H](C)c4ccccc4Cl)c(C(N)=O)s3)c2cc1OC [GSK237701A] | PDGFRA |
| O=C(Nc1ccccc1)Nc1cccc(Oc2ccc3nccn3n2)c1 [TPKI-39] | PDGFRA |
| Nc1ncnc2occ(-c3ccc(NC(=O)Nc4cc(C(F)(F)F)ccc4F)cc3)c12 [GW770249X] | PDGFRA |
| COc1cc2nccc(Nc3ccc(OCc4ccc(NC(C)=O)cc4)cc3)c2cc1OC [GW440135] | PDGFRA |
